According to ChEMBL document CHEMBL3988442, “University of Dundee, Small-Polar-MMV Screening Library” (2021):
Potency and affinity values are given separately.

These compounds were tested against Protein translocase subunit SecA (Escherichia coli (strain K12)) (UniProt P10408) (assay: Assay to Identify E. coli SecA ATPase Inhibitors). Conditions: 30 µM.
Type: functional
Set-up: scale not given: direction of the effect not stated beside the values

Sequence of Protein translocase subunit SecA (Escherichia coli (strain K12)) (P10408 whole entry): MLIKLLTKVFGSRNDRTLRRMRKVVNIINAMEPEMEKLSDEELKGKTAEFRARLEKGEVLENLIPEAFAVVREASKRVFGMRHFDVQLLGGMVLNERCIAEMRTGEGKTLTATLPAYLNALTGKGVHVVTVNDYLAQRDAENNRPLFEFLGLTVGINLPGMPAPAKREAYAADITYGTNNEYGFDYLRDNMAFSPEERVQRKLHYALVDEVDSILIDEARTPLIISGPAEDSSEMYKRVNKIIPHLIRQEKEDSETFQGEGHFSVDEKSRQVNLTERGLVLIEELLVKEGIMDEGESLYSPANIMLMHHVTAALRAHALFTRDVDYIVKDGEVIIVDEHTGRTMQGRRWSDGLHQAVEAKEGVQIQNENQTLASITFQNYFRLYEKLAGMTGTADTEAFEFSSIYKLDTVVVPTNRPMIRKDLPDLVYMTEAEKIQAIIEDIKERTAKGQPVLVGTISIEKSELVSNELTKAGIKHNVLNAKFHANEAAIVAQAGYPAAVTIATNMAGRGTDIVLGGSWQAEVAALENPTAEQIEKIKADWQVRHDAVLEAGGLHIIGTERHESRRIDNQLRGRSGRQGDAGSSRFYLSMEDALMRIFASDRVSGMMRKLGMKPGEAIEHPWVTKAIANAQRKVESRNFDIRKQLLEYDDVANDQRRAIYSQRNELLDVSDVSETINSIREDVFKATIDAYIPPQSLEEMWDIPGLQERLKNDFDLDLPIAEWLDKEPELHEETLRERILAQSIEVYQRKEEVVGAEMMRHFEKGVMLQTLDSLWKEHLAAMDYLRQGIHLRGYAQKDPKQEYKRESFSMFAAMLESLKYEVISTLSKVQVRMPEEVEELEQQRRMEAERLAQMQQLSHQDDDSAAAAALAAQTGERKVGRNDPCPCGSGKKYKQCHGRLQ

SMILES	Percent Effect [%]
CC(=O)N1CCCN(C(=O)NCCc2cc(Cl)cc(Cl)c2)CC1	-3.3
CC(NC(=O)NCCCN(C)S(C)(=O)=O)c1ccncc1 (stereo not drawn)	-0.684
COc1cc(C(=O)N2CCC(c3n[nH]c(C4CC4)n3)CC2)ccc1C	-4.66
Cc1cc2n(n1)CC(CNCc1cnn(-c3ccccc3)c1)CN2 (stereo not drawn)	2.28
Cc1nc(O)cc(C2CCN(Cc3cccc(F)c3F)C2)n1 (stereo not drawn)	-5.61
CCn1ccnc1CN1CCN(Cc2ccc(C#N)cc2)CC1	-5.95
O=C(CC1CCCC1)N1CCCC1c1nc(O)cc(-c2ccccn2)n1 (stereo not drawn)	-6.13
CC(C)NC(=O)c1ccc2c(c1)nc1n2CCN(C(C)C)C1	-0.173
CN(C)C(=O)CC1CC2(CCNCC2)c2cc(F)ccc21 (stereo not drawn)	-1.58
COc1cccc(COCC(=O)N2CCCC(c3cc(C)[nH]n3)C2)c1 (stereo not drawn)	-3.58
Cc1ccccc1C(=O)N1CCOC2(CNCCOC2)C1 (stereo not drawn)	-0.256
CC(C)n1ccnc1CN1CCCN(C(=O)COC2CCCC2)CC1	-2.6
OC[C@H]1CC[C@]2(CC1)CN(Cc1ccccc1F)Cc1ccccc1O2	-4.99
Cc1nc(CN2C[C@@H]3CN(C(=O)c4cnccn4)C[C@@H]3C2)cs1	-1.57
c1ccc(-c2noc(CNC3CCc4ncnn4C3)n2)nc1 (stereo not drawn)	-2.18
CCN1CC(C(=O)NC(C)(C)CNC(=O)OC(C)(C)C)CC1=O (stereo not drawn)	-5.66
CC(Cn1cccn1)NC(=O)Nc1ccc(F)cc1 (stereo not drawn)	0.465
Cc1nc2cc(O)nn2c(C)c1CCC(=O)N(C)Cc1cscn1	-7.5
CCc1ncc(CNC2CC(=O)N(CCc3cccc(Cl)c3)C2)cn1 (stereo not drawn)	-5.45
CC(C)n1c(C2CCCN(CCS(C)(=O)=O)C2)nc2ccccc21 (stereo not drawn)	-2.02

SMILES	Percent Effect [%]
O=C(Cc1ccc2c(c1)OCCO2)N1CCCC(n2cccn2)C1 (stereo not drawn)	2.92
Cc1nc(C)n(C2CCCN(C(=O)c3sccc3C3CC3)C2)n1 (stereo not drawn)	-1.6
Cc1ccc2c(n1)N(CCn1cccn1)CCN(C(=O)CC1CC1)C2	-3.68
Cc1nc(CNC(C)c2ccc(OCC(=O)NC3CC3)cc2)cs1 (stereo not drawn)	-1.09
CN(CCC#N)C(=O)CCOc1cccc(F)c1	-2.84
COc1cccc(CNC(=O)CN2CCCCC2Cn2cccn2)c1 (stereo not drawn)	-3.05
CN1CC(=O)N(c2cnn(C)c2)CC12CCN(Cc1nccn1C)C2 (stereo not drawn)	-0.706
COc1ncccc1NC(=O)N1CCC(CN2CCOCC2)CC1	2.03
CC(=O)NC(C)(C)C(=O)Nc1ncc(Cc2ccc(C)c(F)c2)s1	-2.79
Cc1cccc(COC[C@]23COC[C@H]2CN(C(=O)c2ccsc2)C3)n1	-1.49
COCc1noc(C2(c3ccc(OC)cc3)CCOCC2)n1	-3.44
CC(=O)Nc1cccc(C(=O)Nc2cnc3n2CCCC3)c1	-3.85
O=C(NCCOc1ccc2c(c1)OCO2)C1CC(=O)N(CC2CC2)C1 (stereo not drawn)	-2.83
CN(C)c1cncc(C2CCN(CCO)CC2)n1	-3.32
COc1ccc(OCC(=O)NS(=O)(=O)c2cc(F)ccc2F)cc1	-8
Cc1nn(C)c(N(C)C)c1CNCc1cccnc1-n1cncn1	-3.71
COc1ccc(CN2C[C@@H]3COC[C@]3(COc3cccnc3)C2)cc1	-1.95
O=C(NCCN1CCC(c2cccs2)CC1)c1ccccc1C(F)(F)F	-3.22
Cc1nc(CN2CCCC(N(C)Cc3c(C)noc3C)C2)no1 (stereo not drawn)	-2.99

Each compound was assayed against T1, Ubiquitin-activating enzyme e1, putative (Leishmania donovani (strain BPK282A1)) (UniProt E9BSI1) (assay: Leishmania donovani Ubiquitin Activating Enzyme (LdE1)). Conditions: 30 µM.
T1 sequence (whole entry): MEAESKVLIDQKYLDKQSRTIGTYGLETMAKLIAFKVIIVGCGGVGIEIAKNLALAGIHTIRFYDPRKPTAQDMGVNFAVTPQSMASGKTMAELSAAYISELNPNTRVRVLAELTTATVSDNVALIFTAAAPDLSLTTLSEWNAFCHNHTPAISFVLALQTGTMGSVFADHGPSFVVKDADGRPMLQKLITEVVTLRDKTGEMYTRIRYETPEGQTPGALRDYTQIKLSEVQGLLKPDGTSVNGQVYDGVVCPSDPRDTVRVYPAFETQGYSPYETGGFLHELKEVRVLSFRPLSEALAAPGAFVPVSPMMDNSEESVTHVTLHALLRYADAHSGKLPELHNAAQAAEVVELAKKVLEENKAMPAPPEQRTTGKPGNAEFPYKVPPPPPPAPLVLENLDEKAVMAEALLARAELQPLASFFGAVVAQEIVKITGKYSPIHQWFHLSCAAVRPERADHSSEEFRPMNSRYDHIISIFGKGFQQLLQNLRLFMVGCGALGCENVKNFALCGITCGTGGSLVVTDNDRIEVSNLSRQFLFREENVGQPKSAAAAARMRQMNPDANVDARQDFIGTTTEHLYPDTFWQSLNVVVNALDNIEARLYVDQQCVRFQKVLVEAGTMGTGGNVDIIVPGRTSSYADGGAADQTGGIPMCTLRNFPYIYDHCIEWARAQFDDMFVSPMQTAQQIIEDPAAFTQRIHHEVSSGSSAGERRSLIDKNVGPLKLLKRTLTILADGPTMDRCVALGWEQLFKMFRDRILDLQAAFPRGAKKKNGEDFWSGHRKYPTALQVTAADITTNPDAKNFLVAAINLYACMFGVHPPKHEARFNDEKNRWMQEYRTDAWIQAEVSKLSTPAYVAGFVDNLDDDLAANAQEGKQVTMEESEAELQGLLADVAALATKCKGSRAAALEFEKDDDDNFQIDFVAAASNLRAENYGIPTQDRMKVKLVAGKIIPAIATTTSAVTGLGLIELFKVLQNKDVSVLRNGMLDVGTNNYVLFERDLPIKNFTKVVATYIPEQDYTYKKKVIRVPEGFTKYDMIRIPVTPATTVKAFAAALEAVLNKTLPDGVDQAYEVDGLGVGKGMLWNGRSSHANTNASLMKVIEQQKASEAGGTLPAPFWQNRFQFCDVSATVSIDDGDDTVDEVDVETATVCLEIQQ
Type: functional
Set-up: scale not given: direction of the effect not stated beside the values

SMILES	Percent Effect [%]
CC(=O)N1CCCN(C(=O)NCCc2cc(Cl)cc(Cl)c2)CC1	-8.86
CC(NC(=O)NCCCN(C)S(C)(=O)=O)c1ccncc1 (stereo not drawn)	8.86
COc1cc(C(=O)N2CCC(c3n[nH]c(C4CC4)n3)CC2)ccc1C	-1.27
Cc1cc2n(n1)CC(CNCc1cnn(-c3ccccc3)c1)CN2 (stereo not drawn)	5.26
Cc1nc(O)cc(C2CCN(Cc3cccc(F)c3F)C2)n1 (stereo not drawn)	20.3
CCn1ccnc1CN1CCN(Cc2ccc(C#N)cc2)CC1	21.1
O=C(CC1CCCC1)N1CCCC1c1nc(O)cc(-c2ccccn2)n1 (stereo not drawn)	20.3
CC(C)NC(=O)c1ccc2c(c1)nc1n2CCN(C(C)C)C1	4
CN(C)C(=O)CC1CC2(CCNCC2)c2cc(F)ccc21 (stereo not drawn)	-5.41
COc1cccc(COCC(=O)N2CCCC(c3cc(C)[nH]n3)C2)c1 (stereo not drawn)	13.5
Cc1ccccc1C(=O)N1CCOC2(CNCCOC2)C1 (stereo not drawn)	2.7
CC(C)n1ccnc1CN1CCCN(C(=O)COC2CCCC2)CC1	3.8
OC[C@H]1CC[C@]2(CC1)CN(Cc1ccccc1F)Cc1ccccc1O2	4.05
Cc1nc(CN2C[C@@H]3CN(C(=O)c4cnccn4)C[C@@H]3C2)cs1	5.48
c1ccc(-c2noc(CNC3CCc4ncnn4C3)n2)nc1 (stereo not drawn)	-5.41
CCN1CC(C(=O)NC(C)(C)CNC(=O)OC(C)(C)C)CC1=O (stereo not drawn)	8.11
CC(Cn1cccn1)NC(=O)Nc1ccc(F)cc1 (stereo not drawn)	6.94
Cc1nc2cc(O)nn2c(C)c1CCC(=O)N(C)Cc1cscn1	18.4
CCc1ncc(CNC2CC(=O)N(CCc3cccc(Cl)c3)C2)cn1 (stereo not drawn)	13.7
CC(C)n1c(C2CCCN(CCS(C)(=O)=O)C2)nc2ccccc21 (stereo not drawn)	8.11

SMILES	Percent Effect [%]
O=C(Cc1ccc2c(c1)OCCO2)N1CCCC(n2cccn2)C1 (stereo not drawn)	2.6
Cc1nc(C)n(C2CCCN(C(=O)c3sccc3C3CC3)C2)n1 (stereo not drawn)	2.53
Cc1ccc2c(n1)N(CCn1cccn1)CCN(C(=O)CC1CC1)C2	5.41
Cc1nc(CNC(C)c2ccc(OCC(=O)NC3CC3)cc2)cs1 (stereo not drawn)	19
CN(CCC#N)C(=O)CCOc1cccc(F)c1	10.5
COc1cccc(CNC(=O)CN2CCCCC2Cn2cccn2)c1 (stereo not drawn)	5.2
CN1CC(=O)N(c2cnn(C)c2)CC12CCN(Cc1nccn1C)C2 (stereo not drawn)	8.22
COc1ncccc1NC(=O)N1CCC(CN2CCOCC2)CC1	2.67
CC(=O)NC(C)(C)C(=O)Nc1ncc(Cc2ccc(C)c(F)c2)s1	13.9
Cc1cccc(COC[C@]23COC[C@H]2CN(C(=O)c2ccsc2)C3)n1	5.41
COCc1noc(C2(c3ccc(OC)cc3)CCOCC2)n1	5.41
CC(=O)Nc1cccc(C(=O)Nc2cnc3n2CCCC3)c1	4.17
O=C(NCCOc1ccc2c(c1)OCO2)C1CC(=O)N(CC2CC2)C1 (stereo not drawn)	18.4
CN(C)c1cncc(C2CCN(CCO)CC2)n1	12.2
COc1ccc(OCC(=O)NS(=O)(=O)c2cc(F)ccc2F)cc1	0
Cc1nn(C)c(N(C)C)c1CNCc1cccnc1-n1cncn1	8.86
COc1ccc(CN2C[C@@H]3COC[C@]3(COc3cccnc3)C2)cc1	0
O=C(NCCN1CCC(c2cccs2)CC1)c1ccccc1C(F)(F)F	8.22
Cc1nc(CN2CCCC(N(C)Cc3c(C)noc3C)C2)no1 (stereo not drawn)	-15.6
